# Measured values reported in ChEMBL document CHEMBL1201862, “PubChem BioAssay data set” (2004).
# Several values for one entry are separate records, joined by “and”; a condition that tells them apart may be missing. Identical values can stand only once. Hit rate of the full screen: of about 400,000 compounds, about 2,100 (0.53%) were called active. About 14% were inconclusive and are not listed. How the calls were made is not given here. Shown is part of a subset that was picked to be rich in actives.
# Target: Ataxin-2 (Homo sapiens) (UniProt Q99700)
# Sequence (Q99700 whole entry): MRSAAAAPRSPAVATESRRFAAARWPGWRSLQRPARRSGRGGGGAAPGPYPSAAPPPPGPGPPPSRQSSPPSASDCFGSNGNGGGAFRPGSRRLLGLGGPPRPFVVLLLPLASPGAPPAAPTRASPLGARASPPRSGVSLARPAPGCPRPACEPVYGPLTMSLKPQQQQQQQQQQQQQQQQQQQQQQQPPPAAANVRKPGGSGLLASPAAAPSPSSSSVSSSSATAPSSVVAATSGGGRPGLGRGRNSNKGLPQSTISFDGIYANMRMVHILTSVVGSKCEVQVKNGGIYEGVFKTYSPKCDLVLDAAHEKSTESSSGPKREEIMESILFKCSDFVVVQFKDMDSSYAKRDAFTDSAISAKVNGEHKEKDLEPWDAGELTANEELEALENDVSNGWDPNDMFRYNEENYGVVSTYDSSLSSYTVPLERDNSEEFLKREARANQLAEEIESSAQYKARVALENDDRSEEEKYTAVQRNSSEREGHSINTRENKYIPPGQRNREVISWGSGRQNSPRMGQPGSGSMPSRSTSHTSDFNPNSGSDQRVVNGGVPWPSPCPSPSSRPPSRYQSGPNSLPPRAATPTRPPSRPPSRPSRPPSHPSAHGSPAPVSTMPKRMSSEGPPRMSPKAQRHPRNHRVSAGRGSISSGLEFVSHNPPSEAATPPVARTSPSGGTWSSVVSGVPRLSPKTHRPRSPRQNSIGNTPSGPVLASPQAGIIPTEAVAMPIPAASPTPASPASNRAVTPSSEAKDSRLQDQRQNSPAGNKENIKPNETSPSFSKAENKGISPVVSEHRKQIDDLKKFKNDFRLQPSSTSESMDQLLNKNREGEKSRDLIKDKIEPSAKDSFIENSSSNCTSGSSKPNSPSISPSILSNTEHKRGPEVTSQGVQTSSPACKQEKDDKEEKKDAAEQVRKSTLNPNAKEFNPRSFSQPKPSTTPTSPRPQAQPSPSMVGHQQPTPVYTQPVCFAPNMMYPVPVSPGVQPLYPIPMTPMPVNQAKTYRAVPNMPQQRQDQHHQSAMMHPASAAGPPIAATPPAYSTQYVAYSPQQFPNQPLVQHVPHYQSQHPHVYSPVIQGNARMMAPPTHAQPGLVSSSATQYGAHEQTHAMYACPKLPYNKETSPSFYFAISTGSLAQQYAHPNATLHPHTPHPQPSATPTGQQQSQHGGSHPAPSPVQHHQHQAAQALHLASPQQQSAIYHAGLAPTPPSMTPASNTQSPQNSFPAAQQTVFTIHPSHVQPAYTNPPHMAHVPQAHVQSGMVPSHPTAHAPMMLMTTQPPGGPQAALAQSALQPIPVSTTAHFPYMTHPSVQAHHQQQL
# Test: qHTS for Inhibitors of ATXN expression.
# Type: functional
row,Compound,Potency
1,CCn1nc(NC(=O)Cc2ccc(OC)cc2)c2cc3cccc(C)c3nc21,inactive
2,CC/C(=C\C1CCCCC1)C(NP(=O)(c1ccccc1)c1ccccc1)c1ccccc1 (stereo not given),35.5 µM (active)
3,COc1cc(OC)cc(-c2sc3ccc(OC)cc3c2C#CC2(N)CCCCC2)c1,39.8 µM (active)
4,CC(=O)Nc1cccc(C(=O)NC2CCCc3c2cnn3-c2ccc(C(C)(C)C)cc2)c1 (stereo not given),8.91 µM (active)
5,Cn1c(=S)n(C)c2ccccc21,inactive
6,CCC(C)n1c(=N)c(C(=O)NC2CCCC2)cc2c(=O)n3ccccc3nc21 (stereo not given),inactive
7,Cc1ccccc1/C=C/c1nc(O)c2ccccc2n1,31.6 µM (active)
8,NNC(=O)c1sc(-c2ccccc2)cc1N,inactive
9,CCOc1cc2c(cc1/C=C1/NC(=O)N(CC(=O)OC)C1=O)OCO2,inactive
10,CCOc1cc(/C=C2/C(=N)N3C(=NC2=O)SN=C3S(=O)(=O)CC)ccc1OC(=O)c1ccco1,inactive
11,COc1ccccc1C(=O)Nc1c(C(=O)N(C)Cc2ccccc2)sc2nc(C)c(Cl)c(C)c12,11.2 µM (active)
12,Cc1ccccc1CN1CCN(Cc2cc3ccccc3o2)CC1CCO (stereo not given),8.44 µM (active)
13,COc1cc(OC)c(-c2cc(C(=O)NCc3ccc(F)cc3)c3c(-c4ccccc4)[nH]nc3n2)cc1OC,44.7 µM (active)
14,CCS(=O)(=O)c1nc(S(=O)(=O)c2ccc(Cl)cc2)c(N2CCN(CCO)CC2)s1,inactive
15,Nc1c(C(=O)Nc2ccccc2Br)sc2nc(-c3cccs3)ccc12,inactive
16,CN1CCc2c(sc3c2C(=O)NC(c2ccc(-c4ccc(Cl)cc4)o2)N3)C1 (stereo not given),inactive
17,CCOC(=O)C1CCN(Cc2nc3ccc([N+](=O)[O-])cc3c(=O)n2-c2ccc(OC)cc2OC)CC1,inactive
18,COc1cccc(CN2CC(C(=O)N3CCSCC3)CCC2=O)c1 (stereo not given),inactive
19,C/C(=N/NC(=O)c1sc(NS(=O)(=O)c2ccccc2)nc1C)c1sc(N)nc1C,inactive
20,Cc1cc(OCC(=O)OCC(=O)NCC2CCCO2)ccc1Cl (stereo not given),inactive

row,Compound,Potency
1,O=C(C[n+]1ccc2c(c1)nnn2-c1ccccc1)c1ccc(Cl)cc1,inactive
2,O=C(/C=C\Nc1ccccc1Br)c1ccc2c(c1)OCO2,inactive
3,S=C(Nc1ccc2nc(-c3ccccn3)c(-c3ccccn3)nc2c1)N1CCOCC1,inactive
4,CCc1cc(=O)oc2cc(O[C@@H]3O[C@H](CO)[C@@H](O)[C@H](O)[C@H]3O)c(Cl)cc12,inactive
5,Oc1ccc(NCc2ccccc2OCc2ccccc2)cc1,39.8 µM (active)
6,Cc1ccccc1-n1nnnc1SCc1cc(=O)n2ccsc2n1,inactive
7,NSc1nc(N)c2nc(-c3ccccc3)c(-c3ccccc3)nc2n1,inactive
8,Cc1ccc2nc(-c3ccc(NS(=O)(=O)c4ccc(F)cc4)cc3)sc2c1,inactive
9,CC(=O)Nc1ccc(O)c(-c2nc3ccccc3s2)c1,inactive
10,O=C(Nc1ccc(C(=O)NCCCN2CCN(c3ccc(F)cc3)CC2)cc1)C1=CSCCO1,inactive
11,O=C(NC1CCCC1)C(c1ccc(Cl)cc1)N(Cc1ccc(F)cc1)C(=O)CCl (stereo not given),39.8 µM (active)
12,O=C(CCl)NNc1nc(-c2ccccc2)c2cc(Cl)ccc2n1,1.58 µM (active)
13,Cc1cc(C(=O)N/N=C/c2cc(Br)cc(Br)c2OC(=O)c2cccc(F)c2)[nH]n1,inactive
14,CC(=O)N(CC(=O)Nc1nn(-c2ccccc2)nc1C(N)=O)Cc1ccccc1,39.8 µM (active)
15,COCc1cc(C)nc2sc(C(=O)Nc3ccc(C(C)=O)cc3)c(N)c12,inactive
16,O=C(NCC1CCCCC1)C1(CC2CC(c3ccc(Cl)cc3)=NO2)CCNCC1 (stereo not given),39.8 µM (active)
17,COc1ccc(-c2nc(CSCC(=O)N3CCN(c4cccc(C)c4)C(C)C3)c(C)o2)cc1OC (stereo not given),18.9 µM (active)
18,CCn1cnc2sc(C(=O)Oc3ccc(Br)cc3)c(C)c2c1=O,inactive
19,CC(C)CN(CC(C)C)C(S)=Nc1ccc(Cl)cc1,inactive
20,O=C(NCc1ccccn1)c1cc2ccccn2n1,inactive

row,Compound,Potency
1,Cc1cc(/N=C/C=C2\N(C)c3ccccc3C2(C)C)n(CCC#N)n1,31.6 µM (active)
2,CCN(CC)CCOc1ccc(/C(=C(/Cl)c2ccccc2)c2ccccc2)cc1,35.5 µM (active) and 17.8 µM (active)
3,CCOC(=O)c1cnc(-n2nc(C)cc2C)nc1Nc1ccc(O)cc1,inactive
4,CCOC(=O)C1CCN(C(=O)c2cc3c(=O)n4ccccc4nc3n2C)CC1,inactive
5,COC(=O)c1scc(C)c1NC(=O)CSc1ccc(Cl)cc1,inactive
6,CC(C)CC(=O)NC(=S)Nc1nc(-c2ccc(Cl)cc2)cs1,inactive
7,CCOc1ccccc1NC(=O)CCS(=O)(=O)c1ccc(OC)cc1,inactive
8,CCOC(=O)c1cnc2ccc(C)cc2c1N(C)Cc1ccccc1,inactive
9,Cc1ccc(C)c(OCCn2nnc3ccccc32)c1,inactive
10,COc1ccc(CN2COc3ccc4c(-c5ccccc5)cc(=O)oc4c3C2)cc1OC,inactive
11,CCN(CCCNC(=O)c1cc(Nc2ccc(OC)cc2)nc2ccccc12)c1cccc(C)c1,inactive
12,O=C1c2ccccc2-c2onc3c(N4CCN(CCO)CC4)cc(N4CCN(C(=O)c5ccco5)CC4)c1c23,39.8 µM (active)
13,Cc1ccc(CNC(=O)c2sc3nc(-c4ccc(F)cc4)ccc3c2N)cc1,inactive
14,CNS(=O)(=O)c1ccc2c3c(cccc13)C(=O)N2C,inactive
15,O=C(NC1=NCCS1)c1ccc(Cl)c(S(=O)(=O)N2CCOCC2)c1,inactive
16,COc1ccc(CN(C)C(S)=Nc2ccc(Cl)cc2)cc1,inactive
17,O=C(Nc1ccc(F)cc1)c1nc(S(=O)(=O)Cc2ccccc2)ncc1Cl,25.1 µM (active)
18,Cc1ccc(C2OC34CCCCCC3C(C#N)(C(=N)O4)C2(C#N)C#N)cc1 (stereo not given),inactive
19,O=C(COCc1cc(-c2ccco2)on1)NC1CCCCC1,inactive
20,CC(=O)Nc1ccc(NC(=O)/C=C/c2ccc3c(c2)OCO3)cc1,inactive
